Compounds without any hit were thinned out: in the full panel of roughly 79,000, 15% have a hit. Unmarked numbers belong to inactive results. Activity calls are given as the source filed them. No stated cut-off is given here; in the data, active means growth inhibition above about 70%; inactive means the rest.
How the values were obtained:
[1] = NCI Yeast Anticancer Drug Screen. Data for the rad50 strain (AID 155);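 further: 0% = growth of vehicle-only cultures of the same strain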; conditions: S. cerevisiae rad50 strain growth inhibition; at 50.0 µM; stronger effect = higher value
Summary of the method: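 Growth of the mutant yeast was measured after compound exposure and referenced to vehicle-treated cultures.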

[2] = NCI Yeast Anticancer Drug Screen. Data for the mec2-1 strain (AID 157); conditions: S. cerevisiae mec2-1 strain, at 50.0 µM, stronger effect = higher value
Summary of the method: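 Compounds were applied to mec2-1 yeast cells. Their growth was then compared with that of vehicle-treated cultures to give growth inhibition.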

[3] = NCI Yeast Anticancer Drug Screen. Data for the sgs1 mgt1 strain (AID 161);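 further: 0% = growth of cultures given vehicle only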; conditions: S. cerevisiae sgs1 mgt1 strain, at 50.0 µM, stronger effect = higher value
Summary of the method: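 This yeast growth screen uses a strain with defined DNA-repair lesions; compound-treated growth is compared with vehicle-treated growth.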

[4] = NCI Yeast Anticancer Drug Screen. Data for the cln2 rad14 strain (AID 165);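 further: 0% = growth equal to vehicle treated cultures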; conditions: S. cerevisiae cln2 rad14 strain, at 50.0 µM, stronger effect = higher value
Summary of the method: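 Strain: cln2 rad14 yeast, altered in cell cycle control and DNA damage repair. Read-out: growth inhibition vs vehicle.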

[5] = NCI Yeast Anticancer Drug Screen. Data for the bub3 strain (AID 167); conditions: S. cerevisiae bub3 mutant strain, at 50.0 µM, stronger effect = higher value
Summary of the method: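 Whole-cell yeast assay. The mutant strain was incubated with compounds, and growth inhibition was determined by comparison with vehicle-treated cells.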

[6] = NCI Yeast Anticancer Drug Screen. Data for the mlh1 rad18 strain (AID 175); conditions: S. cerevisiae mlh1 rad18 strain growth inhibition; at 50.0 µM; stronger effect = higher value
Summary of the method: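 A repair-deficient yeast strain is exposed to test compound, and growth is scored relative to vehicle-treated controls.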

SMILES | growth inhibition [1] | growth inhibition [2] | growth inhibition [3] | growth inhibition [4] | growth inhibition [5] | growth inhibition [6]
C/C(=C\c1ccccc1)c1ccccc1 | -47.8% | 1.9% | -3.75% | -30.4% | 2.1% | 8.45%
COCC(C)OC(=O)c1ccccc1 (configuration not stated) | 23.8% | -0.8% | -9.9% | -23.4% | -14.9% | 31.9%
Cc1c(C(=O)CC(=O)C(=O)Nc2ccccc2C(F)(F)F)[n+](=O)c2ccccc2n1[O-] | 5.4% | 8.05% | -9.4% | 16.9% | 3.55% | -6.45%
C/C(=N\N=C(/C)c1ccc(C)cc1)c1ccc(C)cc1 | 10.7% | -30.3% | 20.1% | 6.1% | 2.45% | 3.7%
CCCCOC(=O)c1ccc(NC(=O)Nc2c(C)cccc2C)cc1 | -0.65% | -4.4% | 27.3% | -6.2% | 30.9% | 25%
CC(=O)OCCC(OC(C)=O)c1ccccn1 (configuration not stated) | -13.9% | -13.1% | -9.1% | -2.95% | 3.95% | -18.6%
O=C(O)/C=C/C(=O)Nc1cccc2c1Cc1ccccc1-2 | -7.2% | 9% | 20.9% | -29.5% | -4.3% | 19.9%
NC(=O)c1ccccc1NC(=O)C(=O)C(C(=O)c1ccc2ccccc2c1)C1OC(=O)c2ccccc21 (configuration not stated) | 0.7% | -2.15% | 10.6% | -44.6% | 15.4% | 9.15%
CC1(C)NC(=S)NC1=S | 5.4% | -6.9% | -13.9% | -26.9% | -4.45% | -4.35%
O=C(COc1ccc(Cl)cc1Cl)Nc1ccc(N=Nc2ccccc2)cc1 | -0.5% | 7.55% | -1.95% | -3.65% | -2.8% | 19.9%
CCCCCCN(CCCCCC)C(=S)N/N=C(\C)c1ccccn1 | 85% (active) | 85.5% (active) | 83.7% (active) | 72.3% (active) | 87.6% (active) | 82.2% (active)
CC(=O)Oc1cc2c(c3ccc4ccccc4c13)CCc1ccccc1-2 | 11.8% | -11.7% | 10.1% | 10.2% | 0.1% | 4.9%
O=C(N/N=C\c1cccc(O)c1)c1ccncc1 | 1.75% | 11.9% | -37.5% | -19.4% | 3% | -1.05%
CCOC(N)=C(C#N)C#N | 12.6% | 15.1% | 3.45% | 21.4% | 23.1% | 11.8%
CCOC(=O)c1cc(CC)[nH]c(=O)c1C#N | -19.1% | 8.05% | -11.3% | -32.7% | 5.4% | 2.3%
COc1ccc2c(c1)CCN1CCCc3ccc(OC)cc3C21 (configuration not stated) | 18.9% | 30.3% | 24.6% | 55.1% | 31.4% | 46.7%
C=CCC(OC(=O)CC)c1ccc2c(c1)OCO2 (configuration not stated) | 7.3% | -11.6% | 5% | 4.05% | 9.3% | -11.9%
O=C(O)c1ccc(-n2cnc3c(=O)[nH]cnc32)cc1 | -8.6% | -12.9% | -13.3% | -9.45% | -4.9% | -7.85%
CC(=O)Nc1c(Cl)cc2c(c1Cl)Cc1cc(N(C)C)ccc1-2 | -13.6% | -0.35% | 0.5% | 6.25% | 1.75% | -9.25%
CN(C)/N=C1/CCC(C(F)(F)F)(C(F)(F)F)O1 | 40.1% | 31.6% | 41.5% | 28.9% | 5.1% | -18.4%
CCCCCCCCCCCCCCCCCC(=O)Oc1ccc(OCc2ccccc2)cc1 | -13.5% | -25.6% | -11.4% | 16.2% | -11.4% | -16.6%

SMILES | growth inhibition [1] | growth inhibition [2] | growth inhibition [3] | growth inhibition [4] | growth inhibition [5] | growth inhibition [6]
CC(C)(C)OC(=O)NC(CS(=O)(=O)O)C(=O)O (configuration not stated) | -39.1% | -11.4% | -2.4% | 13.4% | 13% | -15.3%
O=C1OC2C(Cl)CC(Cl)CC2C=C1c1cccc([N+](=O)[O-])c1 (configuration not stated) | -3.3% | 12.2% | -16.6% | -21.9% | 11.8% | -0.4%
NS(=O)(=O)c1ccc(N=Nc2c[nH]c(=O)c(O)c2)cc1 | 3.45% | 4.95% | -9.55% | -37.4% | -60.4% | 2.3%
Clc1nncc2sc(-c3ccccc3)nc12 | 20.9% | -1.7% | 28.1% | 17.4% | 18.3% | -18.3%
O=C(O)c1cnc2c(ccc3[nH]cccc32)c1=O | -7.3% | -33.8% | -9% | 15.6% | 19.6% | -2.8%
O=C1CC(Cc2n[nH]c3c2CCC3)CC(=O)N1 | -8.25% | 2.65% | -10.2% | -16.4% | -10% | -13.2%
COc1cc(C)c(C(=O)c2ccccc2NS(=O)(=O)c2ccc(C)cc2)cc1OC | 7.6% | -0.7% | -1.5% | 22.6% | -2.95% | 9.1%
C=C1N(C)c2ccccc2C1(C)C | 22.7% | 10.2% | -12.2% | 29.4% | 6.2% | 17.3%
CCCCC1(O)C(=O)N(c2ccccc2)N(c2ccccc2)C1=O | 17.2% | 11.1% | 7.45% | 13.1% | 22.4% | 4.2%
CC(=O)OCC1COC(C2CC=CCC2C)O1 (configuration not stated) | -1.9% | -8.9% | -8.35% | 4.05% | 13.6% | -7.6%
N=C(CNC(=O)OCc1ccccc1)N1CCCC1C(=O)O (configuration not stated) | 13.6% | 2.8% | 0.9% | -1.7% | -1.8% | -6.95%
Nc1ccc(CCCCOc2ccccc2)cc1 | 98.6% (active) | 99% (active) | 98.5% (active) | 98.5% (active) | 99% (active) | 98.4% (active)
COc1cc(C(=O)NC(=S)NC2CCCCCCCCCCC2)cc(OC)c1OC | 8.1% | -15.3% | 7.25% | 1.65% | 6.05% | 4.6%
O=C(NCCCl)Oc1ccccc1 | 6.85% | -15.5% | -7.95% | -0.1% | -4.9% | -9.1%
CCOC(=O)C(=O)C1CCCC1=O (configuration not stated) | -6.9% | -6.65% | 2.25% | -0.7% | 1.7% | -0.6%
CCOC(=O)c1cccc2ncccc12 | -1.6% | 9.35% | -2.8% | -28.2% | -9.05% | 10.8%
Cc1ccc(N2CCN(c3ccc([N+](=O)[O-])cc3)CC2)cc1Cl | -6.15% | 7.15% | 2.85% | -12.4% | 0.15% | -28.3%
O=P(Nc1ccc(Cl)c(Cl)c1)(N1CCCCC1)N1CCCCC1 | 3.5% | -47.8% | -12.4% | -12.8% | 2.45% | 14.7%
O=C([O-])c1cc(I)cc(I)c1[OH2+].O=C([O-])c1cc(I)cc(I)c1[OH2+].[Mn+2] | -1.55% | -19.4% | -6.2% | -23.7% | -46% | 5.8%
CC(=O)OCC1OC(n2cnc3c(N)ncnc32)C(Nc2ccc([N+](=O)[O-])cc2[N+](=O)[O-])C(OC(C)=O)C1OC(C)=O (configuration not stated) | 23.2% | 4.4% | 5.8% | 17.9% | 3.45% | 21.8%
NNC(=O)CCCCCCO | 5.3% | 16.3% | 10.1% | 27.6% | 18.3% | 7.45%
